In the library only some 21% were active in any assay of this set; here they are far more common.
Shiga toxin inh: inhibitors of Shiga toxin in Vero cells; Vero cells, Shiga toxin protein synthesis inhibition reporter; inhibition, % at 38.7 µM; 9.2% of 290,000 active; in the data active = inhibition mostly above about 28%, no sharp cut-off; inactive = mostly below about 43%; also: 0% is about no effect
NS1 function inh: inhibitors of influenza NS1 protein function; Potency, µM (top dose mostly 46.1 µM), for the others: top-dose activity, positive = more growth; 0.4% of 270,000 active; also: potency is read from the fitted curve at half-maximal effect; actives are rising curves; nearly all actives have a fitted effect of over 50% in size
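In this qHTS, NS1 from influenza A is expressed in budding yeast, where it slows growth. Cells are switched from glucose to 2% galactose medium (pH 6.0, -URA), treated with compound, and growth recovery is read at OD600.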
SARS PLpro yeast: inhibitors of SARS-CoV papain-like protease in yeast. S. cerevisiae expressing SARS-CoV PLpro, growth rescue. Potency, µM (top dose mostly 32.9 µM), inactives show top-dose activity, positive = growth rescue, usual class: activators. 0.19% of 330,000 active; also: potency is read from the fitted curve at half-maximal effect; 0% is about no effect; nearly all actives have a fitted effect of over 55% in size
Pf growth 48h: P. falciparum growth inhibition at 48 hours (one generation); Potency, µM (titrated, usually from 28.7 µM), for the others: top-dose activity change, negative = inhibition, usual class: inhibitors; 5.9% of 310,000 active; AID 504832; P. falciparum luciferase growth in erythrocytes, 48 h; active = well fitted inhibition curve with a large enough effect; inconclusive = small, poorly fitted or top-dose-only effect, or another doubt; inactive = no such curve, though single readings can be large or run the other way; also: potency is read from the fitted curve at half-maximal effect; % is scaled to controls: 0 for no effect and ±100 for the full control effect
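Luciferase-expressing P. falciparum in infected erythrocytes (2% hematocrit, 0.1% parasitemia final) in RPMI 1640/0.5% Albumax were exposed to compound for 48 hours at 37 C, 5% CO2; growth read as luminescence.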
Pf growth 96h: inhibits malaria parasite growth, 96 h. P. falciparum luciferase reporter growth, 96 h. Potency, µM (top dose mostly 28.7 µM), for the others: at the highest dose activity change, negative = inhibition, hits mostly inhibitors. 6.9% of 320,000 active. AID 504834; active = well fitted inhibition curve with a large enough effect; inconclusive = small, poorly fitted or top-dose-only effect, or another doubt; inactive = no such curve, though single readings can be large or run the other way; also: potency is read from the fitted curve at half-maximal effect; % is scaled to controls: 0 for no effect and ±100 for the full control effect
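Two parasite generations (96 h, 37 C, 5% CO2) of compound exposure in infected erythrocytes (0.05% parasitemia, 2% hematocrit). Luciferase-reporter P. falciparum; decreased luminescence indicates inhibited growth, aimed at apicoplast-acting delayed death.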
CHX counter: affects cycloheximide protein synthesis inhibition readout, counter-screen; cell reporter, cycloheximide protein synthesis inhibition counterscreen; max response, %; 12% of 300,000 active; AID 2314; in the data active = max response mostly above about 13%, no sharp cut-off; inactive = mostly below about 14%; also: read at 38.3 µM for the half of the compounds with a filed dose; 0% is about no effect
* hit, by the source's call; i = inactive; ? = inconclusive; / = no result shown; [ ] = dose if it differs, or a comment. Unless noted, calls follow the shape of the full dose curve.

SMILES	Shiga toxin inh	NS1 function inh	SARS PLpro yeast	Pf growth 48h	Pf growth 96h	CHX counter
Cc1ccccc1C(=O)N/N=C1/SCC(=O)N1Cc1ccccc1	1	0%	0%	2%	1%	-6
O=C(Nc1cc2c(cc1C(=O)O)OCCCO2)c1ccc(F)cc1F	45	0%	0%	69%	83%	17*
COc1cccc(Nc2nc(N)c([N+](=O)[O-])c(N3CCOCC3)n2)c1	4	-5%	-1%	?	15µM*	0
CC1CC(C)CN(CC(=O)NC(c2ccccc2)c2ccccc2)C1 (configuration not stated)	29	-2%	0%	12µM*	5%	-2
O=C(O)c1ccccc1SCc1cn2ccccc2n1	7	?	-6%	3%	43%	4
CCC1CCCCN1C(=O)CCc1nnc(Cc2c[nH]c3ccccc23)o1 (configuration not stated)	31*	5%	-1%	-27%	?	9
CC1C/C(=N\NC(=O)c2ccc([N+](=O)[O-])cc2)CC(C)(C)C1 (configuration not stated)	16	5%	0%	-9%	41%	7
Cc1cccc(C)c1NC(=O)CCn1cnc2ccccc2c1=O	-3	2%	0%	8%	3%	-2
O=C(Nc1nc2c(cc3c4c(cccc42)CC3)s1)c1ccccc1Cl	16	5%	-17%	-12%	-89%	10
CC1CCN(c2oc(-c3ccc(F)cc3)nc2C#N)CC1	62*	-11%	-3%	51%	24%	41*
Oc1c(Br)cc(Br)cc1C=Nc1ccc2[nH]ncc2c1	-7	-90%	-2%	37%	124%	-2
CCCCn1nc(C(=O)N[C@@H](CCSC)c2nc3ccccc3[nH]2)c2ccccc2c1=O	21	-1%	/	?	12µM*	-3
CCOC(=O)Cn1cc(C#N)c2cccc(CC)c21	-8	-2%	0%	?	0.74µM*	-4
C[C@@H]1CC[C@]2(C(=O)O)CC[C@]3(C)C(=CCC4[C@@]5(C)C[C@@H](O)[C@H](O)[C@@](C)(CO)C5CC[C@]43C)C2[C@H]1C (some centres not stated)	-10	/	/	/	/	-1
Cc1noc(C)c1CSc1nnc(C)c(=O)[nH]1	2	-2%	-5%	-16%	13%	-3
CSCCC(NC(=O)c1ccccc1Cl)C(=O)N(C)CC(=O)Nc1ccc(N2CCOCC2)cc1 (configuration not stated)	/	/	9%	?	19%	/
c1ccc(CCCN2CCN(c3ccccn3)CC2)cc1	3	12%	4%	26%	-24%	7
Cc1cccn2c(CN[C@H]3CCCCNC3=O)c(C(=O)N3CCOCC3)nc12	-3	-4%	-2%	8%	9.3µM*	1
CN(Cc1ccc(F)cc1)Cc1nc(-c2ccccc2)no1	24	-6%	-1%	-3%	10µM*	-1
COC(=O)CNC(c1ccccc1)c1cc(Br)ccc1NS(=O)(=O)c1ccccc1 (configuration not stated)	-11	26%	-21%	15µM*	4%	0
C[C@@H]1Cc2c(Cl)cc(C(=O)N[C@H](Cc3ccccc3)C(=O)O)c(O)c2C(=O)O1	-6	/	/	/	/	-4
COCCCN(C(=S)Nc1cc(C)cc(C)c1)C(C)c1ccncc1 (configuration not stated)	-8	-9%	1%	?	25%	-1
Cc1cc(NS(=O)(=O)c2ccc(NC(=S)NC(=O)c3ccc(Br)cc3)cc2)no1	4	5%	7%	5%	1%	-2
Cc1ccccc1NC(=O)c1cc(=O)c2ccccc2o1	30	-4%	1%	48%	30%	16
O=C(c1cc([N+](=O)[O-])ccc1N1CCOCC1)N1CCN(S(=O)(=O)c2cc(Cl)ccc2Cl)CC1	/	/	2%	10µM*	?	/
SMILES	Shiga toxin inh	NS1 function inh	SARS PLpro yeast	Pf growth 48h	Pf growth 96h	CHX counter
COc1ccc(CN(CC2CCCO2)C(=O)CN2C(=O)COc3ccccc32)cc1OC (configuration not stated)	-7	2%	-1%	?	63%	-3
N/C(Cc1ccc(Cl)cc1Cl)=N\OC(=O)c1ccc(Br)o1	3	-178%	-30%	0%	-30%	11
Cc1cc(C(=O)c2cnc(/N=C/N(C)C)s2)c(F)cc1Cl	15	/	0%	20%	45%	9
Cc1ccccc1OCC(=O)O/N=C(\N)Cc1cccs1	-12	?	6%	?	?	1
O=C(NCC1CCCO1)c1ccc(COc2ccccc2)cc1 (configuration not stated)	-19	11%	-3%	-1%	?	-1
Cc1ccc(C(=O)Nc2nnc(CC(=O)N/N=C/c3ccncc3)s2)cc1	57*	/	3%	183%	?	30*
O=C(Nc1cc(S(=O)(=O)N2CCOCC2)ccc1N1CCCCC1)c1cc(-c2ccccn2)nc2ccccc12	-4	/	-1%	-27%	?	-1
Cc1cc(NC(=O)CCCC(=O)Nc2ccc(F)cc2)no1	-6	-2%	-7%	11%	8.3µM*	1
CCc1ccccc1NC(=O)Nc1ccc(F)cc1	31	-8%	0%	0%	?	14*
Cc1ccc(C2/C(=C(\O)c3ccc4c(c3)OCCO4)C(=O)C(=O)N2CCCN(C)C)o1 (configuration not stated)	28	2%	-3%	31%	136%	19*
CN1CCN(NC(=O)NC2CCCCC2)CC1	-6	9%	2%	18%	-20%	-1
O=c1nccc(N/N=C/c2ccccc2O)[nH]1	31	3%	1%	9.3µM*	0.83µM*	27*
CCC(=O)Nc1cccc(-c2nc3ccccc3c(=O)o2)c1	-22	-12%	8%	-2%	-10%	-5
CCC(C)(C)n1nnnc1C(c1ccc(C)cc1)N1CCN(Cc2cccnc2)CC1 (configuration not stated)	-19	1%	6%	13µM*	-4%[5.75 µM]	-7
COC(=O)C(C)Sc1nnc2n(-c3cccc(C)c3)c(=O)c3c4c(sc3n12)CCCC4 (configuration not stated)	2	-5%	4%	10µM*	12µM*	-2
COc1ccc(COc2ncnc3ccc(Br)cc23)cc1F	24	-16%	-2%	-13%	-4%	19*
Cc1n(CC(O)COC2CCCCC2)c2ccccc2[n+]1C (configuration not stated)	-3	2%	16%	6.6µM*	27%	-5
OCC[C@H]1C[C@@H](O)[C@H](O)[C@@]2(Cc3ccccc3O2)O1	/	/	0%	27%	12%	/
O=C(CCCc1nc(-c2ccccc2Cl)no1)NC1CCCC1	-9	-12%	2%	?	?	-14
C=CCn1c(CNC(=O)c2ccco2)nnc1SCC(=O)c1ccccc1	24	3%	0%	39%[5.75 µM]	i	12*
Cc1ccccc1C1CC(=O)Oc2cc(C)c(Br)c(C)c21 (configuration not stated)	i	/	/	/	/	6
Clc1nc2c(ccc3ccccc32)[nH]1	71*	-48%	-2%	111%	95%	41*
